Consider seven compounds from PubChem BioAssay (EPA / NIEHS).

A short description of assay [1]: CEETOX_H295R_OHPROG: CeeTox H295R High-throughput Steroidogenesis Assay for OH-Progesterone (OHPROG) (AID 2283435).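 For AC50: human adrenal H295R cells primed 48 h with 10 µM forskolin.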 The conditions noted are these: actives raise or lower the signal. A digest of the protocol:
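H295R adrenal cells prestimulated 48 h with 10 uM forskolin, then exposed 48 h to chemical (0.1% DMSO final). 17alpha-hydroxyprogesterone in medium quantified by HPLC-MS/MS; bidirectional fit versus DMSO, with MTT viability measured in the same wells.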

Assay [2] can be described thus: CEETOX_H295R_CORTIC: CeeTox H295R High-throughput Steroidogenesis Assay for Corticosterone (CORTIC) (AID 2283437).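 For AC50: human H295R adrenal cells prestimulated with forskolin before chemical exposure.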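 Note: corticosterone secreted into medium quantified by mass spectrometry.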 Conditions: actives raise or lower the signal. A digest of the protocol:
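Corticosterone secreted into medium is measured by reverse-phase HPLC with tandem MS following liquid-liquid extraction. Cells are forskolin-stimulated (10 uM, 48 h) before 48 h test exposure; activity fitted in both directions against DMSO.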

Assay [3] can be described thus: CEETOX_H295R_CORTISOL: CeeTox H295R High-throughput Steroidogenesis Assay for Cortisol (AID 2283438).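 Note: cortisol secreted into medium quantified by LC-MS/MS.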 Conditions: actives raise or lower the signal. A digest of the protocol: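 Forskolin-primed H295R cells (10 uM, 48 h) treated 48 h with test chemical in 0.1% DMSO. Cortisol in medium quantified by MTBE extraction and HPLC-MS/MS; bidirectional fit vs DMSO, MTT viability in same wells.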

The nature of assay [4]: CEETOX_H295R_DOC: CeeTox H295R High-throughput Steroidogenesis Assay for DOC (AID 2283439). Conditions: actives raise or lower the signal. A digest of the protocol: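 H295R cells prestimulated 48 h with 10 uM forskolin, then exposed 48 h to test chemical (0.1% DMSO final). Medium 11-deoxycorticosterone measured by HPLC-MS/MS after MTBE extraction; bidirectional fit vs DMSO, viability checked by MTT in same wells.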

Assay [5] in a line: CEETOX_H295R_ESTRADIOL: CeeTox H295R High-throughput Steroidogenesis Assay for Estradiol (AID 2283440).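 Note: estradiol secreted into medium quantified by LC-MS/MS after dansyl derivatisation.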 Conditions: actives raise or lower the signal. In a few lines:
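Following OECD 456 with minor changes, H295R cells received 10 uM forskolin for 48 h and then test chemical for 48 h. Hormone output was read by HPLC-MS/MS, with cytotoxic concentrations diluted until MTT viability reached ≥70%.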

The nature of assay [6]: CEETOX_H295R_ESTRONE: CeeTox H295R High-throughput Steroidogenesis Assay for Estrone (AID 2283441).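 Note: estrone secreted into medium measured by LC-MS/MS after dansyl derivatization.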 Conditions: actives raise or lower the signal. A digest of the protocol:
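H295R cells prestimulated 48 h with 10 uM forskolin, then exposed 48 h to chemicals in 0.1% DMSO final; estrone in medium extracted with MTBE, dansyl-derivatized, quantified by HPLC-MS/MS; bidirectional fitting versus DMSO, viability by MTT.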

A short description of assay [7]: CEETOX_H295R_PROG: CeeTox H295R High-throughput Steroidogenesis Assay for Progesterone (PROG) (AID 2283442).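 For AC50: human H295R adrenal cells primed with 10 µM forskolin before dosing.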 The conditions noted are these: actives raise or lower the signal. In a few lines:
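Adrenal H295R line, forskolin-stimulated (10 uM, 48 h) before dosing. 48 h exposure, 0.1% DMSO vehicle. Secreted progesterone by reverse-phase HPLC with ESI+ MS/MS quantification; DMSO-normalised bidirectional curve fit.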

Read-out in assay [8]: Tumor necrosis factor receptor superfamily member 6 (Homo sapiens) (UniProt P25445)
As to the kind of experiment: LTEA_HepaRG_FAS: Life Technologies and Expression Analysis (LTEA) Assay for Fas cell surface death receptor (FAS) using HepaRG (AID 2283447). The conditions noted are these: mRNA level, 48 h; actives raise or lower the signal. A digest of the protocol:
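FAS transcript level was measured by TaqMan qRT-PCR against three housekeeping genes after 48 h chemical exposure. Cells were HepaRG, 0.5% DMSO vehicle, with a top concentration of 100 uM and half-log dilutions over eight points, in duplicate.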

Read-out in assay [9]: Cyclin D2 (CCND2), CCND2 (gene 894)
As to the kind of experiment: LTEA_HepaRG_CCND2: Life Technologies and Expression Analysis (LTEA) Assay for Cyclin D2 (CCND2) using HepaRG (AID 2283449). Conditions: mRNA level, 48 h; actives raise or lower the signal. A digest of the protocol: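 Read-out is CCND2 mRNA level measured by qRT-PCR in human HepaRG liver cells and normalised to three housekeeping genes. Chemicals were applied for 48 h at up to 100 uM, with gain or loss fitted relative to 0.5% DMSO.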

Read-out in assay [10]: Cyclin Dependent Kinase Inhibitor 1A (CDKN1A), CDKN1A (gene 1026)
The assay can be described thus: LTEA_HepaRG_CDKN1A: Life Technologies and Expression Analysis (LTEA) Assay for Cyclin Dependent Kinase Inhibitor 1A (CDKN1A) using HepaRG (AID 2283450). Conditions: mRNA level, 48 h; actives raise or lower the signal. In a few lines: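 Cryopreserved HepaRG cells were plated and cultured 48 h, then switched to serum-free induction medium. Chemicals (eight half-log concentrations, top 100 uM, 0.5% DMSO) were applied for 48 h. Lysates underwent qRT-PCR for CDKN1A with housekeeping normalization.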

Read-out in assay [11]: Cyclin D1 (CCND1), CCND1 (gene 595)
The assay can be described thus: LTEA_HepaRG_CCND1: Life Technologies and Expression Analysis (LTEA) Assay for Cyclin D1 (CCND1) using HepaRG (AID 2283451). Conditions: mRNA level, 48 h; actives raise or lower the signal. In a few lines: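 Human liver HepaRG line; 48 h dosing, 8 conc. ≤100 uM, 0.5% DMSO; TaqMan qRT-PCR mRNA, 3 housekeeping genes; bidirectional curve fit vs DMSO.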

Read-out in assay [12]: flavin-containing dimethylaniline monooxygenases 3 (FMO3), FMO3 (gene 2328)
As to the kind of experiment: LTEA_HepaRG_FMO3: Life Technologies and Expression Analysis (LTEA) Assay for flavin-containing dimethylaniline monooxygenases 3 (FMO3) using HepaRG (AID 2283453). The conditions noted are these: mRNA level, 48 h; actives raise or lower the signal. A digest of the protocol:
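Differentiated HepaRG cells in serum-free induction medium, exposed 48 h in duplicate to 8 half-log concentrations up to 100 uM in 0.5% DMSO. FMO3 mRNA by qRT-PCR, normalized to ACTB, GAPDH, POLR2A; bidirectional fit vs DMSO.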

Read-out in assay [13]: Cytochrome P450 (CYP1A1), CYP1A1 (gene 1543)
As to the kind of experiment: LTEA_HepaRG_CYP1A1: Life Technologies and Expression Analysis (LTEA) Assay for Cytochrome P450 (CYP1A1) using HepaRG (AID 2283454). The conditions noted are these: mRNA level, 48 h; actives raise or lower the signal. A digest of the protocol: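 Induction of CYP1A1 mRNA in a human hepatic cell line was measured 48 h after dosing, with 1 mM phenobarbital as induction positive control and 0.5% DMSO vehicle as baseline for bidirectional curve fitting.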

Read-out in assay [14]: CFLAR gene, CFLAR (gene 8837)
The assay can be described thus: LTEA_HepaRG_CFLAR: Life Technologies and Expression Analysis (LTEA) Assay for CFLAR gene using HepaRG (AID 2283455). Conditions: mRNA level, 48 h; actives raise or lower the signal. A digest of the protocol: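 HepaRG, 48 h exposure, 8-pt conc-response (100 uM top, half-log), 0.5% DMSO vehicle, duplicates. CFLAR expression by qRT-PCR; ACTB/GAPDH/POLR2A normalization; gain or loss fit vs DMSO baseline.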

Read-out in assay [15]: Forkhead box O1 (FOXO1), FOXO1 (gene 2308)
As to the kind of experiment: LTEA_HepaRG_FOXO1: Life Technologies and Expression Analysis (LTEA) Assay for Forkhead box O1 (FOXO1) using HepaRG (AID 2283456). Conditions: mRNA level, 48 h; actives raise or lower the signal. In a few lines: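 Readout is FOXO1 transcript level by multiplexed qRT-PCR against three housekeeping genes, curve-fitted in both directions relative to 0.5% DMSO vehicle. Human HepaRG cultures received chemicals for 48 h, up to 100 uM in half-log steps.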

Read-out in assay [16]: growth arrest and DNA damage 45 (GADD45A), GADD45A (gene 1647)
The assay can be described thus: LTEA_HepaRG_GADD45A: Life Technologies and Expression Analysis (LTEA) Assay for growth arrest and DNA damage 45 (GADD45A) using HepaRG (AID 2283458). Conditions: mRNA level, 48 h; actives raise or lower the signal. A digest of the protocol:
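Differentiated HepaRG cells exposed 48 h in serum-free induction medium to 8 concentrations, top 100 uM in half-log steps, 0.5% DMSO. GADD45A mRNA quantified by qRT-PCR, normalized to ACTB, GAPDH and POLR2A; bidirectional fit versus DMSO.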

Read-out in assay [17]: Fatty acid synthase (Homo sapiens) (UniProt P49327)
As to the kind of experiment: LTEA_HepaRG_FASN: Life Technologies and Expression Analysis (LTEA) Assay for Fatty Acid Synthase (FASN) using HepaRG (AID 2283448). Conditions: mRNA level, 48 h; actives raise or lower the signal. In a few lines:
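Differentiated HepaRG cells in serum-free induction medium exposed 48 h in duplicate to eight half-log concentrations, top 100 uM, 0.5% DMSO. FASN mRNA by qRT-PCR normalised to ACTB, GAPDH, POLR2A; bidirectional fit versus DMSO.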

Read-out in assay [18]: catalase (CAT), CAT (gene 847)
As to the kind of experiment: LTEA_HepaRG_CAT: Life Technologies and Expression Analysis (LTEA) Assay for catalase (CAT) using HepaRG (AID 2283452). Conditions: mRNA level, 48 h; actives raise or lower the signal. A digest of the protocol:
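Expression of CAT was quantified by TaqMan qRT-PCR with ACTB/GAPDH/POLR2A normalization after 48 h chemical exposure of HepaRG. Eight-point half-log series, top 100 uM, in 0.5% DMSO; gain or loss fitted against vehicle.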

By AC50 is commonly meant the concentration at which the activity in the assay is half-maximal.

Structures are written as SMILES. The source made the active and inactive calls. Rule for the calls: active = hit-call score of the fitted dose curve at least 0.9, where 1 is the maximum; inactive = score below 0.9.

Fatty acid synthase (Homo sapiens), sequence (P49327 whole entry, looked up): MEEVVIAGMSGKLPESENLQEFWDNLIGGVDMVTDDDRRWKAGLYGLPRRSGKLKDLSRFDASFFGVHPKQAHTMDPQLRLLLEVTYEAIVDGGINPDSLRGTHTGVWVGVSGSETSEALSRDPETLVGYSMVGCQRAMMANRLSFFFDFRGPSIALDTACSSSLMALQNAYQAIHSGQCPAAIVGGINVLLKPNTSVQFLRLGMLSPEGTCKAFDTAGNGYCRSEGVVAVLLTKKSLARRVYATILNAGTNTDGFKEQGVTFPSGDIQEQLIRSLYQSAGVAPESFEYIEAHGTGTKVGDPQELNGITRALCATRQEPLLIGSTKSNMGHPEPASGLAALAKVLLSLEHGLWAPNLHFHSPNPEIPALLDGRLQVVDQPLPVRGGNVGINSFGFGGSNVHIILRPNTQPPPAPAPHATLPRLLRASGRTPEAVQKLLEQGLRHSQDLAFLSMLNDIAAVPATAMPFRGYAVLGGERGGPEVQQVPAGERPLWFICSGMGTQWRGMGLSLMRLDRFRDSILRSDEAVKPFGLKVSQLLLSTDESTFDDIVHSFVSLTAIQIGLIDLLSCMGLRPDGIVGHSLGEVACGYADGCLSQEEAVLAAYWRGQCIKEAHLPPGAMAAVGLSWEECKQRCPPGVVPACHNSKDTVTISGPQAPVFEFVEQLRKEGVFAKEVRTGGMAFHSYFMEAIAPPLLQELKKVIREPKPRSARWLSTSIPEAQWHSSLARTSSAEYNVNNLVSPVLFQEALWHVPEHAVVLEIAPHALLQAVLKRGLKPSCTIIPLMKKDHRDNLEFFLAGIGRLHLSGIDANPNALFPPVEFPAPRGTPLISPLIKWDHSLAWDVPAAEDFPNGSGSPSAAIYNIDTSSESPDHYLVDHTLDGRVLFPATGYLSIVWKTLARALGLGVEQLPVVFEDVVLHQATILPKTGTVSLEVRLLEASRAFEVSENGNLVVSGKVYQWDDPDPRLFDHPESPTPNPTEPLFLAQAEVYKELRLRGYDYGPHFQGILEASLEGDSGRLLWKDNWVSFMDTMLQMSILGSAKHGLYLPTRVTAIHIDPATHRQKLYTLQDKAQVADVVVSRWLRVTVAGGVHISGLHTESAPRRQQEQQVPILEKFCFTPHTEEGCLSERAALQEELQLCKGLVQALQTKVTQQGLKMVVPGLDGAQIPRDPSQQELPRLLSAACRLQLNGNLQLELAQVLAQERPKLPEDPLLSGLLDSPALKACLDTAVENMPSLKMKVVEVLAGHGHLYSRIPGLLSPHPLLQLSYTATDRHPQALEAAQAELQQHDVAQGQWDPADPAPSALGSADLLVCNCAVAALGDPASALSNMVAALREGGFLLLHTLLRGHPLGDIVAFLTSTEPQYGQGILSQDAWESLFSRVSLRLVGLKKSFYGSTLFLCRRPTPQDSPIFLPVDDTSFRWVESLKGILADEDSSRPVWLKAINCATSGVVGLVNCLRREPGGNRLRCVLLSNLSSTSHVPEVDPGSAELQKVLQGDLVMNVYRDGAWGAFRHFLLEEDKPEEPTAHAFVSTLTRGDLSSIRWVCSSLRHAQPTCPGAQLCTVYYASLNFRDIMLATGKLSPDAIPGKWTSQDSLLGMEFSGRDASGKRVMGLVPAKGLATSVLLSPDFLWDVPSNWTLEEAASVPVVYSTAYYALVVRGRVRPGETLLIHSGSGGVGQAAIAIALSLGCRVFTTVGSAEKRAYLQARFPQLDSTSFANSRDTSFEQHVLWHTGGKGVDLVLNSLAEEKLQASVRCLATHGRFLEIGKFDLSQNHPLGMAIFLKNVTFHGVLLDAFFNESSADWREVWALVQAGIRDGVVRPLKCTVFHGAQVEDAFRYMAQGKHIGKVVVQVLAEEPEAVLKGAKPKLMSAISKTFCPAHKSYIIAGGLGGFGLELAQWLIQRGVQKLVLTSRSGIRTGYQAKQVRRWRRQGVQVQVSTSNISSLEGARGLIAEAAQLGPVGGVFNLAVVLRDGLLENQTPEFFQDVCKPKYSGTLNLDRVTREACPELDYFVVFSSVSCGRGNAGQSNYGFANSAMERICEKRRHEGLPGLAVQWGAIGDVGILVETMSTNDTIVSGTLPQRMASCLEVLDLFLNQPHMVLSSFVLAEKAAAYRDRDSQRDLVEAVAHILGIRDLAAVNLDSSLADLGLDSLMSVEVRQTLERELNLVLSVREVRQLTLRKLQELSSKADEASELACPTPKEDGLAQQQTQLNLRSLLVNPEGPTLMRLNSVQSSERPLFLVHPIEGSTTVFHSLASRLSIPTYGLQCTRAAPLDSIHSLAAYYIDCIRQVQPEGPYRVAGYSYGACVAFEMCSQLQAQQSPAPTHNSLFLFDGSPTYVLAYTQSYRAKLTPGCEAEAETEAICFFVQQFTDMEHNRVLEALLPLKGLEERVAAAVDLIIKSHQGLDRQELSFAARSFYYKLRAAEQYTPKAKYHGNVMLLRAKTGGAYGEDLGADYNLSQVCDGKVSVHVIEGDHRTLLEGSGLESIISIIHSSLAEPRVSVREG

Regarding `CCC(C)(C)c1ccc(O)cc1`, the concentration at half-maximal activity (AC50) in [1] was 15.5 µM (active); in [4], 21.9 µM (active). For the same compound, the call in [2], in assay [3], in [5], in [6], in [7] and in assay [8] was inactive. The compound was called inactive in assay [9], in assay [10], in assay [11], in assay [12], in assay [13] and in assay [14]. The call in assay [15] and in assay [16] was inactive.

Consider `c1ccc(OP(Oc2ccccc2)Oc2ccccc2)cc1`, for which the result in [1], in assay [2], in assay [3], in [4], in assay [5] and in assay [6] was inactive. Moreover, the compound was called inactive in [7], in [8], in assay [17], in assay [9], in assay [10] and in assay [11]. The result in assay [12], in [14], in [15] and in [16] was inactive. Moreover, the AC50 in [13] is 77.3 µM (active).

Turning to `Cc1ccc(O)cc1C`, the call in [1], in assay [5], in assay [6], in assay [7], in assay [8] and in assay [17] was inactive. Also, the outcome in [9], in assay [10], in assay [11], in assay [12], in [14] and in assay [15] was inactive. Moreover, the outcome in assay [16] was inactive.

With `CCCCOCCOP(=O)(OCCOCCCC)OCCOCCCC`, the outcome in [1], in assay [2], in assay [3], in assay [4], in assay [5] and in [6] was inactive. In addition, in [7], the outcome was inactive.

As for `CC(Cl)(Cl)C(=O)O`, the outcome in assay [8], in assay [17], in assay [9], in [10], in assay [11] and in assay [18] was inactive. Moreover, the result in assay [12], in assay [13], in assay [14], in [15] and in [16] was inactive.

On to `CC(C)Nc1ccc(Nc2ccccc2)cc1`, for which the call in assay [1], in assay [2], in assay [3], in assay [4], in assay [5] and in assay [6] was inactive. Also, the compound was called inactive in assay [7].

Take `CCOP(=S)(NC(C)C)Oc1ccccc1C(=O)OC(C)C` (stereo not drawn): the AC50 was 4.65 µM (active) in assay [1], 6.94 µM (active) in assay [2] and 6.65 µM (active) in [7]. For the same compound, the compound was called inactive in assay [3], in assay [4], in assay [5] and in [6].
